Reference: PubChem BioAssay AID624202 (National Center for Advancing Translational Sciences (NCATS), 2012)
Among all 380,000 compounds or so, about 4,000 (1.1%) were called active. Another 3% or so got no clear call; they are omitted. The call rests on the fitted dose curve; in most records, active means well fitted activation curve with a large enough effect; inconclusive means small, poorly fitted or top-dose-only effect; inactive means no such curve, though single readings can be large or run the other way. Shown is part of a subset that was picked to be rich in actives.

Assay: qHTS Assay to Identify Small Molecule Activators of BRCA1 Expression; further: nearly all actives have a fitted effect of over 80% in size
Details: MCF7-BRCA1-FFLuc reporter, luminescence, 48 h; series mostly up to 46.1 µM; activation: at the top concentration
Procedure, shortened: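 Using MCF7 cells harboring a BRCA1 firefly luciferase reporter, plated 2 h before compound pinning, the screen measured luminescence after 48 h incubation. Responses were normalized to DMSO and 10 microM genistein, then fitted for concentration-effect.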
Potency means the concentration at half of the fitted maximal effect.

SMILES | activation | Potency
CSc1cccc(NC(=O)CN2C(=O)CCc3cc(S(=O)(=O)N4CCCCC4)ccc32)c1 | -12.1% (inactive) | –
CC(=O)c1cccc(NC(=O)Nc2ccc(C)cc2)c1 | – | 14.1 µM (active)
O=C(/C=C/c1cn(CC(O)CN2CCc3ccccc32)c2ccccc12)c1ccc(Br)cc1 (stereo not given) | -51.9% (inactive) | –
CC(=O)N1c2ccc(S(=O)(=O)N3CCCCCC3)cc2CC1C(=O)NCc1ccccc1C (stereo not given) | -1.06% (inactive) | –
COc1ccc(Cc2nc3ccc(C(=O)NCC4CCOCC4)cc3o2)cc1OC | -5.09% (inactive) | –
O=C(CSc1ncc(S(=O)(=O)c2ccc(Br)cc2)c(=O)[nH]1)Nc1ccc2c(c1)OCCO2 | 15.7% (inactive) | –
C/C(=N\NC(=S)Nc1ccc(C)cc1)c1cc2ccccc2o1 | -20.3% (inactive) | –
Clc1ccc(Cc2nnc(-c3cccs3)o2)cc1 | – | 11.2 µM (active)
CC1(C)C=Cc2c(ccc3c2OC[C@@H](c2ccc(O)cc2O)C3)O1 | – | 11.2 µM (active)
CNCCCOc1cc2nc(N3CCCN(C)CC3)nc(NC3CCN(C)CC3)c2cc1OC | 0.186% (inactive) | –
CN(CCC#N)c1ccc(C=O)cc1 | 1.33% (inactive) | –
CCc1nnc(NC(=O)CCC(=O)NCc2ccccc2OC)s1 | 0.553% (inactive) | –
Cc1ccc(C(=O)OC(C)CN2CCOCC2)cc1 (stereo not given) | 34.5% (inactive) | –
COc1cccc(NC(=O)CSc2nnc(-c3cccnc3)o2)c1 | -36.4% (inactive) | –
O=[N+]([O-])c1c(NCCO)cc(Sc2nc3ccccc3s2)c2nonc12 | -56.6% (inactive) | –
O=C(Nc1cccc2cccnc12)c1cccc2c(Br)cccc12 | -31.4% (inactive) | –
CCCNC(=O)C1CC(=O)N(c2ccc(OCC(=O)Nc3cccc(C)c3C)cc2)C1 (stereo not given) | 16.9% (inactive) | –
Cc1ccsc1/C=C1\SC(N2CCOCC2)=NC1=O | – | 11.2 µM (active)
O=C(Nc1ccc2nc(SCCOc3ccccc3Cl)sc2c1)c1ccco1 | 3.88% (inactive) | –
COc1ccc2[nH]cc(CCN3C(=O)c4ccc(C(=O)O)cc4C3=O)c2c1 | – | 10 µM (active)
CCN(CCCNC(=O)c1cc2cc3cc(OC)ccc3nc2s1)c1ccccc1 | 8.15% (inactive) | –
COc1ccc(-c2nc3ccccc3o2)cc1NC(=O)c1cc([N+](=O)[O-])ccc1N1CCOCC1 | 11.7% (inactive) | –
COc1cncc(-c2cnc3sc(NCCc4ccccn4)nn23)c1 | -32.3% (inactive) | –
CCOC(=O)c1cccc(NS(=O)(=O)c2cc(-c3cnc(C)o3)ccc2OC)c1 | -14.7% (inactive) | –

SMILES | activation | Potency
Cc1ccc(OCC(=O)OCc2cc(=O)n3nc(C4CC4)sc3n2)cc1 | 0% (inactive) | –
O=C(Nc1ccccc1)c1ccc2c(c1)OCO2 | – | 10 µM (active)
O=C(C=CC(=O)Nc1ccc(F)cc1F)Nc1ccc(F)cc1F | 11.6% (inactive) | –
COC(=O)c1c(NC(=O)CCCOc2ccccc2)sc2c1CCC(C)C2 (stereo not given) | 13.8% (inactive) | –
COc1ccc(CCN2C(=O)CC(N3CCC(C(N)=O)CC3)C2=O)cc1OC (stereo not given) | 2.27% (inactive) | –
COc1ccc2nc(SCC(=O)Nc3c(C)cc(C)cc3C)[nH]c2c1 | 4.09% (inactive) | –
COCCCN1C(=O)c2ccc(C(=O)Nc3ccc(OC)cc3OC)cc2C1=O | -22.3% (inactive) | –
Cc1c(NC(=O)Nc2cccc([N+](=O)[O-])c2)c(=O)n(-c2ccccc2)n1C | 0% (inactive) | –
Cc1cccc(C(=O)OC(C)CN2CCN(C)CC2)c1 (stereo not given) | – | 8.91 µM (active)
CCOC(=O)c1cc(OC(=O)c2ccccc2Cl)n(-c2ccccc2)n1 | 3.87% (inactive) | –
Fc1ccc(COc2ccc(-c3nnco3)cc2)cc1 | – | 11.2 µM (active)
NS(=O)(=O)c1ccc(NC(=S)NNC(=O)c2cccs2)cc1 | 0% (inactive) | –
Oc1ccc(Br)cc1C1C=C(c2ccc3c(c2)OCO3)NC(c2ccc(Cl)cc2)N1 (stereo not given) | 0% (inactive) | –
CCn1c2ccc(F)cc2c2nnc(SCCN3CCOCC3)nc21 | -40.1% (inactive) | –
CCOC(=O)c1ccc(N2C(=O)c3n[nH]c(-c4ccco4)c3C2c2ccc(O)cc2)cc1 (stereo not given) | -71.7% (inactive) | –
Cc1ccc(Cc2nc(-c3cccc(C)c3)no2)cc1 | – | 7.94 µM (active)
COc1ccccc1-c1sc2ccccc2c1-c1ccc(C(C)=O)cc1 | -15.5% (inactive) | –
Cc1oc2ncnc(N3CCCCC3)c2c1C(=O)N1CCN(c2cccc(Cl)c2)CC1 | -29.6% (inactive) | –
Cc1snc(SCc2c(F)cccc2Cl)c1C#N | -0.438% (inactive) | –
CN(CCOc1ccccc1)C(=O)c1cc(COc2c(F)cccc2F)on1 | 0% (inactive) | –
Cc1ccc2[nH]cc(CCCN3C(=O)c4ccccc4C3=O)c2c1 | 43.5% (inactive) | –
CCc1ccc(C(=O)CC2(O)C(=O)N(CCc3ccccc3)c3ccc(Br)cc32)cc1 (stereo not given) | -66.1% (inactive) | –
O=c1cc2nc(-c3ccccc3)nc(SCCOc3ccc(Cl)cc3)n2[nH]1 | 11.2% (inactive) | –
CCOc1ccc(NC(=O)c2ccc(NC(=O)CN3C(=O)C(=O)N(CC(C)C)C3=O)cc2)cc1 | 38.8% (inactive) | –

SMILES | activation | Potency
CCOc1ccc(S(=O)(=O)N(CC(=O)NCCSCc2ccc(C)cc2)c2ccccc2)cc1 | 19.9% (inactive) | –
c1ccc(CCN2CN=C(Nc3nc4ccccc4o3)NC2)cc1 | – | 7.94 µM (active)
CC(C)(C)c1ccc(Oc2ccc(N)cc2)cc1 | -82.1% (inactive) | –
CC(=O)Nc1ccc(S(=O)(=O)N2CCN(c3ccccc3)CC2)cc1 | 3.72% (inactive) | –
O=C(Nc1ccc(F)cc1F)c1cnn(-c2ccc(F)cc2)c1-n1cccc1 | -12.7% (inactive) | –
O=C(NCc1ccccn1)c1cc(-c2ccccc2Cl)on1 | – | 10 µM (active)
Cc1ccc(-c2noc(CSc3nnc(-c4ccc(Cl)cc4)n3C)n2)cc1 | 3.58% (inactive) | –
COc1ccccc1CNc1nccn(-c2ccc(F)cc2)c1=O | 8.06% (inactive) | –
CCOc1ccc(C(=O)CCN2CCOCC2)cc1 | -34.5% (inactive) | –
CCC(C)c1ccc(NC(=S)N2CCCC2)cc1 (stereo not given) | – | 12.6 µM (active)
Cc1cc2c(cc1C)C(c1cccc(OC(C)C)c1)CC(=O)N2 (stereo not given) | -12.9% (inactive) | –
CC(=O)c1ccc[n+](C(C)CCC(C)[n+]2cccc(C(C)=O)c2)c1 (stereo not given) | 16.4% (inactive) | –
Cc1cccc(NC(=O)COc2ccc(Br)cc2C)n1 | -19.3% (inactive) | –
CCC(C(=O)Nc1cc(OC)ccc1OC)n1c(=O)c(C(F)(F)F)nc2ccccc21 (stereo not given) | 0% (inactive) | –
CCCCOC(=O)Nc1nnc(CC(=O)NCc2ccccc2)s1 | -16.7% (inactive) | –
COC(=O)c1ccc(CSc2nncn2C)cc1 | – | 10 µM (active)
CC(C)CNC(=S)NC(=O)c1ccc(Cl)cc1 | – | 10 µM (active)
Cc1ccc(S(=O)(=O)c2c(Nc3cccc(Cl)c3)sc(C(=O)c3ccc4c(c3)OCO4)c2N)cc1 | -20.3% (inactive) | –
CCN1CC(CN(C)Cc2nc(-c3ccc(Cl)cc3)no2)CC1=O (stereo not given) | -7.51% (inactive) | –
COC(=O)c1ccccc1NC(=O)Cn1c(=O)cc(C)c2c(C)nn(-c3cccc(Cl)c3C)c21 | 4.63% (inactive) | –
Cc1ccccc1-c1nnn(CC(=O)c2ccc(S(=O)(=O)N3CCCC3)cc2)n1 | -30.9% (inactive) | –
S=C(c1ccc(-c2ccccc2)o1)N1CCCCC1 | – | 3.98 µM (active)
